Source: PubChem BioAssay (Tox21)
Where “and” joins values, the source holds several entries; their conditions need not be identical. Identical values can stand only once. Inconclusive results are not listed. A call without a number means that no potency is given here. Some compounds were tested as several samples or in several runs, with calls that do not always agree. Calls of active or inactive are those of the source. Unless noted, the call rests on the fitted dose curve; in most records, active means well fitted curve in the direction sought with a large enough effect in the repeat runs; inconclusive means weak or mixed curves; inactive means no such curve, though single readings can be large; an effect the other way counts as inactive or inconclusive.

Legend:
[1] = Human pregnane X receptor (PXR) small molecule agonists, qHTS cell viability counter screen (AID 1346977); further: nearly all actives have a fitted effect of over 50% in size
In short: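 Readout is CellTiter-Fluor fluorescence from PXR-Luc HepG2 cells. Plated cells rested 5hr, then were treated with compounds for 24hr at 37C and 5% CO2, with reagent present during the last hour.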

[2] = Caspase-3/7 induction in HepG2 cells by small molecules, qHTS assay (AID 1346978); further: nearly all actives have a fitted effect of over 15% in size
In short: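 Wild-type HepG2 cells, 2,000/well, settled 5 hr at 37 C and 5% CO2, then compound-treated for 17 hr; caspase-3/7 activity read by luminescent Caspase-Glo 3/7 after 30 min at room temperature.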

[3] = Caspase-3/7 induction in CHO-K1 cells by small molecules, qHTS cell viability counter screen (AID 1346979); further: nearly all actives have a fitted effect of over 35% in size
In short: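 To flag cytotoxic compounds, treated CHO-K1 wild-type cells were given CellTiter-Fluor at 16hr and read fluorescently after 1hr at 37C; the caspase-3/7 luminescence was measured in these same wells.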

[4] = Caspase-3/7 induction in CHO-K1 cells by small molecules, qHTS assay (AID 1346980); further: nearly all actives have a fitted effect of over 15% in size
In short: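 Wild-type CHO-K1 cells exposed to compounds for 17hr at 37 C, 5% CO2. Caspase-3/7 activity then measured by Caspase-Glo 3/7 luminescence after 30min at room temperature.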

[5] = Caspase-3/7 induction in HepG2 cells by small molecules, qHTS cell viability counter screen (AID 1346981); further: series mostly up to about 92 µM; nearly all actives have a fitted effect of over 30% in size
In short: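 Fluorescence read-out of live-cell protease activity (CellTiter-Fluor) after 1 hr with reagent. This was measured in the same wells as the caspase-3/7 luminescence, on HepG2 cells exposed to DMSO-dissolved compounds for 16 hr at 37 C.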

[6] = target: Nuclear receptor subfamily 1 group I member 2 (Homo sapiens) (UniProt O75469); test: Human pregnane X receptor (PXR) small molecule agonists, qHTS assay (AID 1346982); further: nearly all actives have a fitted effect of over 35% in size; further: potency means the concentration at half of the fitted maximal effect
In short: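 HepG2 PXR-Luc reporter line, 5% charcoal-stripped FBS; 5 hr pre-incubation, compound (DMSO) 24 hr at 37 C/5% CO2; ONE-Glo 30 min RT; luminescence read-out.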

[7] = target: Nuclear receptor subfamily 1 group I member 2 (Rattus norvegicus) (UniProt Q9R1A7); test: Rat pregnane X receptor (rPXR) activation by small molecules, qHTS assay (AID 1346983); conditions: rPXR luciferase reporter cells, One-Glo luminescence, 24 h; max activation: stronger effect = higher value; further: nearly all actives have a fitted effect of over 20% in size
In short: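 Cell-based rPXR activation assay: rPXR cells, 2,000 per well, rested 5hr at 37 C, then exposed to compounds in DMSO for 24 hr at 37 C. Luciferase activity read by One-Glo luminescence after 30 min at room temperature.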

[8] = target: Nuclear receptor subfamily 1 group I member 2 (Homo sapiens) (UniProt O75469); test: CYP3A4 induction through human pregnane X receptor (PXR) by small molecules, qHTS assay (AID 1346984); further: nearly all actives have a fitted effect of over 40% in size
In short: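 HepG2-derived DPX-2 line carrying PXR plus a CYP3A4-promoter luciferase reporter; cells plated 5 hr, compound-exposed 24 hr at 37C. CYP3A4 activity probed with 3uM (final) Luciferin-IPA for 3hr, then luciferase read after One-Glo.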

[9] = target: Nuclear receptor subfamily 1 group I member 2 (Homo sapiens) (UniProt O75469); test: Human pregnane X receptor (PXR) activation by small molecules, qHTS assay (AID 1346985); further: nearly all actives have a fitted effect of over 40% in size
In short: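 DPX-2 cells (HepG2 co-transfected with a PXR response element and a CYP3A4-promoter luciferase construct) were seeded at 2,000 per well, rested 5 hr at 37C, then exposed to DMSO-dissolved compounds for 24 hr. Activation was read as luciferase luminescence.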

[10] = target: Acetylcholinesterase (Homo sapiens) (UniProt P22303); test: Acetylcholinesterase (AChE) small molecule antagonists: colormetric cell-based qHTS assay (AID 1347395; calls by dose curve; further: nearly all actives have a fitted effect of over 30% in size; further: potency means the concentration at half of the fitted maximal effect)
In short: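 Neuroblastoma line SH-SY5Y supplied the enzyme; cells were preincubated with compound for 30 min at 37 C and 5% CO2. Acetylthiocholine with DTNB was then added for 90 min at 37 C, and thiocholine was measured by colour.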

[11] = target: Acetylcholinesterase (Homo sapiens) (UniProt P22303); test: Acetylcholinesterase (AChE) small molecule antagonists: enzyme-based qHTS assay (AID 1347397; calls by dose curve; further: nearly all actives have a fitted effect of over 55% in size; further: potency means the concentration at half of the fitted maximal effect); conditions: Potency: AChE enzyme activity inhibition
In short: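 In this quantitative HTS, compounds from the Tox21 10K collection were preincubated 30 min at ambient temperature with recombinant human AChE dispensed at 50 mU/mL. Hydrolysis of acetylthiocholine was then followed for 10 min by DTNB colour development.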

[12] = target: Acetylcholinesterase (Homo sapiens) (UniProt P22303); test: Acetylcholinesterase (AChE) small molecule antagonists: enzyme-based qHTS assay with human liver microsomes (AID 1347399; calls by dose curve; further: nearly all actives have a fitted effect of over 60% in size; further: potency means the concentration at half of the fitted maximal effect); conditions: Potency: qHTS inhibition
In short: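 Recombinant human AChE (50 mU/mL in the enzyme mix) and human liver microsomes (0.25 mg/mL final) were preincubated with compound and NADPH (0.25 mg/mL final) for 30 min at 37 C. Acetylthiocholine/DTNB was then added; thiocholine was read colorimetrically after 10 min at room temperature.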

[13] = target: Cytochrome P450 2D6 (Homo sapiens) (UniProt P10635); test: Cytochrome P450 Family 2 Subfamily D Member 6 (CYP2D6) small molecule antagonists: luciferase reporter qHTS assay (AID 1671196); further: series mostly up to about 120 µM; nearly all actives have a fitted effect of over 50% in size
In short: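 Luminogenic proluciferin substrate, CYP2D6 enzyme; 10 min RT preincubation with compound, NADPH regeneration system added, 1 h RT. Stop/detection reagent, 20 min RT, luminescence read (RLU). Signal proportional to CYP activity.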

[14] = target: Cytochrome P450 2C19 (Homo sapiens) (UniProt P33261); test: Cytochrome P450 Family 2 Subfamily C Member 19 (CYP2C19) small molecule antagonists: luciferase reporter qHTS assay (AID 1671197); further: nearly all actives have a fitted effect of over 65% in size; further: potency means the concentration at half of the fitted maximal effect
In short: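 CYP2C19 P450-Glo, 1536-well qHTS. Cpd + enzyme/proluciferin substrate 10 min RT; + NADPH regen, 37C 1 h; stop with luciferin detection reagent, 20 min RT, luminescence (RLU). Pos ctrl ketoconazole.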

[15] = target: Cytochrome P450 2C9 (Homo sapiens) (UniProt P11712); test: Cytochrome P450 Family 2 Subfamily C Member 9 (CYP2C9) small molecule antagonists: luciferase reporter qHTS assay (AID 1671198); further: nearly all actives have a fitted effect of over 50% in size; further: potency means the concentration at half of the fitted maximal effect
In short: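 P450-Glo proluciferin substrate with CYP2C9 enzyme; 10 min RT preincubation, then NADPH regeneration 1 h at 37C; luciferin detection reagent 20 min RT, luminescence in relative luminescence units.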

[16] = target: Voltage-gated inwardly rectifying potassium channel KCNH2 (Homo sapiens) (UniProt Q12809); test: Human Ether-a-go-go-Related Gene (hERG) channel small molecule antagonists: fluorescence cell-based qHTS assay (AID 1671200);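 further: hERG-expressing U2OS cells given a thallium stimulus after FluxOR II dye loading; series mostly up to about 77 µM; nearly all actives have a fitted effect of over 50% in size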
In short: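 Measured: Tl+ flux via fluorescence (480/540 nm) in hERG-expressing U2OS cells after 1 h dye loading at room temperature.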

[17] = target: Cytochrome P450 3A4 (Homo sapiens) (UniProt P08684); test: Cytochrome P450 Family 3 Subfamily A Member 4 (CYP3A4) small molecule antagonists: luciferase reporter qHTS assay (AID 1671201); further: nearly all actives have a fitted effect of over 50% in size; further: potency means the concentration at half of the fitted maximal effect
In short: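 Setup: enzyme-substrate mix, compound pin transfer, 10 min RT. Reaction: NADPH regeneration solution, 1 h RT. Readout: detection reagent stops turnover, luminescence measured after 20 min, expressed in relative luminescence units.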

[18] = target: Acetylcholinesterase (Homo sapiens) (UniProt P22303); test: Acetylcholinesterase (AChE) small molecule antagonists: fluorescence cell-based qHTS assay (AID 1347398; calls by dose curve; further: nearly all actives have a fitted effect of over 50% in size; further: potency means the concentration at half of the fitted maximal effect); conditions: Potency: AChE activity
In short: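 Cells (SH-SY5Y) attached overnight, were dosed with compound or DMSO vehicle for 30 min at 37 C, and then incubated 40 min at room temperature with acetylthiocholine and Thiolite Green; green fluorescence indexed AChE activity.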

[19] = target: Cytochrome P450 1A2 (Homo sapiens) (UniProt P05177); test: Cytochrome P450 Family 1 Subfamily A Member 2 (CYP1A2) small molecule antagonists: luciferase reporter qHTS assay (AID 1671199); further: nearly all actives have a fitted effect of over 50% in size; further: potency means the concentration at half of the fitted maximal effect
In short: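 Luminescence readout (relative luminescence units) after luciferin detection reagent, 20 min RT. Preceded by 1 h room-temperature CYP1A2 reaction with NADPH regeneration solution following 10 min compound preincubation with enzyme and proluciferin substrate. Furafylline positive control.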

Cytochrome P450 2C19 (Homo sapiens), sequence (P33261 whole entry, looked up): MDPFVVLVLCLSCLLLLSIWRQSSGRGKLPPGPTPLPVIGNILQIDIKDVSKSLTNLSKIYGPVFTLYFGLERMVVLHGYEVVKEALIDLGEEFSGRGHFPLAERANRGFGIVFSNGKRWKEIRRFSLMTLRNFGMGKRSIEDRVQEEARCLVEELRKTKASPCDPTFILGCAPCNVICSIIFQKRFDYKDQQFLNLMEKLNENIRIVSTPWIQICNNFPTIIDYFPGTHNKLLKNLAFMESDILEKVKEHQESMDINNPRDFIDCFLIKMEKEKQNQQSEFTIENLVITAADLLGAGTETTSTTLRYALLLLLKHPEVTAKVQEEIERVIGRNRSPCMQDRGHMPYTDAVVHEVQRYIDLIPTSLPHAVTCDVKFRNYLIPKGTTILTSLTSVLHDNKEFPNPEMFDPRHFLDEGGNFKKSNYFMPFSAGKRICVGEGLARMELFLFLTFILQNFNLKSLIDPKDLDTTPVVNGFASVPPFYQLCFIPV
Acetylcholinesterase (Homo sapiens), sequence (P22303 whole entry, looked up): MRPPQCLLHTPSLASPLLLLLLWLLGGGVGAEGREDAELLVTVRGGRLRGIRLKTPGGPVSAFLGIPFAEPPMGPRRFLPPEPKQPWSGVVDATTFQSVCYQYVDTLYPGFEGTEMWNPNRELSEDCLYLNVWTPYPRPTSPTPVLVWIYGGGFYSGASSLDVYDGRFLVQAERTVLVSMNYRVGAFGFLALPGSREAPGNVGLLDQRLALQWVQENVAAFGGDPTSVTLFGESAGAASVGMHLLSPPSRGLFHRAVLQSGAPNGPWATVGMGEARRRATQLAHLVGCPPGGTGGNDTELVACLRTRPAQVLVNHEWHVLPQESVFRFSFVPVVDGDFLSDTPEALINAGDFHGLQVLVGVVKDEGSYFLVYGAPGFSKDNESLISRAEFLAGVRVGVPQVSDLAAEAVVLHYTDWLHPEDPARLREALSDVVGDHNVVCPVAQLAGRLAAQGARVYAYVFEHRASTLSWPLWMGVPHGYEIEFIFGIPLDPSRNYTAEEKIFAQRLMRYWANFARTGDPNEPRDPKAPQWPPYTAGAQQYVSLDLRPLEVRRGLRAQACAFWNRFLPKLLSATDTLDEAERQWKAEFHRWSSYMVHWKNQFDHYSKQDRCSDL
Cytochrome P450 2D6 (Homo sapiens), sequence (P10635 whole entry, looked up): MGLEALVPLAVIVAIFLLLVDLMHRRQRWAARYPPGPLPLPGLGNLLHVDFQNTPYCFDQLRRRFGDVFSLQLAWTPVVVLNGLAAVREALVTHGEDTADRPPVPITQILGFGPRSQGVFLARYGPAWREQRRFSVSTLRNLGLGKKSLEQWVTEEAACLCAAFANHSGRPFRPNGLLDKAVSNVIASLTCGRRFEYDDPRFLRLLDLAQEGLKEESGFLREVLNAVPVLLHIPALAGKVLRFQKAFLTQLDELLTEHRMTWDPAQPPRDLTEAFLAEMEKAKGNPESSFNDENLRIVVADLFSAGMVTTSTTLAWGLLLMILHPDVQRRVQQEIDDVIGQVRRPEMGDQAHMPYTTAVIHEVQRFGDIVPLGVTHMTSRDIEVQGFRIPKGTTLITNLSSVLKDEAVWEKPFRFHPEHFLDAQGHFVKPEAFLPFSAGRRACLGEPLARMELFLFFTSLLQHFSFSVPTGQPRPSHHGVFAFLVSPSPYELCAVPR
Nuclear receptor subfamily 1 group I member 2 (Homo sapiens), sequence (O75469 whole entry, looked up): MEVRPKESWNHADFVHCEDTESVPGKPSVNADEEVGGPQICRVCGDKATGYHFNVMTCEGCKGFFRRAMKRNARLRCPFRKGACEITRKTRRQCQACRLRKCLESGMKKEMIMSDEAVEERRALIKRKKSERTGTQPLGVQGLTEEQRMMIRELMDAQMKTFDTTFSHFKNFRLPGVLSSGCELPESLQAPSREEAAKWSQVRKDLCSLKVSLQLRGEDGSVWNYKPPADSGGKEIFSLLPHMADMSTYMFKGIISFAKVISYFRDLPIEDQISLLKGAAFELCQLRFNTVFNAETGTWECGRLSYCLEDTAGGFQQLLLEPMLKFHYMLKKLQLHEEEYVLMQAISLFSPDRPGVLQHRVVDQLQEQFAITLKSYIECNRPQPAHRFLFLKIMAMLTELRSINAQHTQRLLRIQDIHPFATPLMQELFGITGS
Cytochrome P450 3A4 (Homo sapiens), sequence (P08684 whole entry, looked up): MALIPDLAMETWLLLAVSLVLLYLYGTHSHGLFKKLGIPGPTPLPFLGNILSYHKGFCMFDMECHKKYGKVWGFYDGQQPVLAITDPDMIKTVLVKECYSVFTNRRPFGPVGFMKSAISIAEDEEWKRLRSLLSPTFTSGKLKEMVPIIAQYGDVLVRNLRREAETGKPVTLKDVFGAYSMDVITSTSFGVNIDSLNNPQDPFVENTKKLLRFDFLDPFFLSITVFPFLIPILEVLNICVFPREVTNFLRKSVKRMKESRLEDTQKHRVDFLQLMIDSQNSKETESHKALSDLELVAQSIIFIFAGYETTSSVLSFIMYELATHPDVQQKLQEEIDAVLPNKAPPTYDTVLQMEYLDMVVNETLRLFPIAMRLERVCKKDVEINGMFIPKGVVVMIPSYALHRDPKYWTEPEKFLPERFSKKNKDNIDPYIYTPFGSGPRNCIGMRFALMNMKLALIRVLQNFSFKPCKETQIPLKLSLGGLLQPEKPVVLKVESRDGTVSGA
Cytochrome P450 2C9 (Homo sapiens), sequence (P11712 whole entry, looked up): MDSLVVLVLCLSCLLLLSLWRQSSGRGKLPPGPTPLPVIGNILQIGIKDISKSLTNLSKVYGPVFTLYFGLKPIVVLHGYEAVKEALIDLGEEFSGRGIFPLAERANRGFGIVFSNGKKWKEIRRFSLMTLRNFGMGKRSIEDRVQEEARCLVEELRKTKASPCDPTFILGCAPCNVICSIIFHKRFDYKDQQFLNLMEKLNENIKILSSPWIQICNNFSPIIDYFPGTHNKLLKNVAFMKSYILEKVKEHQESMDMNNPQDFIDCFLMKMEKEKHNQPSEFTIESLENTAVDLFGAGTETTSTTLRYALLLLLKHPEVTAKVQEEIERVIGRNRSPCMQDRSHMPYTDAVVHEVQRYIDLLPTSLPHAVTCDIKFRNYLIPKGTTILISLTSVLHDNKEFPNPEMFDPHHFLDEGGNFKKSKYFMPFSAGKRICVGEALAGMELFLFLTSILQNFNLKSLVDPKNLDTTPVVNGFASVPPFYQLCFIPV
Voltage-gated inwardly rectifying potassium channel KCNH2 (Homo sapiens), sequence (Q12809 whole entry, looked up): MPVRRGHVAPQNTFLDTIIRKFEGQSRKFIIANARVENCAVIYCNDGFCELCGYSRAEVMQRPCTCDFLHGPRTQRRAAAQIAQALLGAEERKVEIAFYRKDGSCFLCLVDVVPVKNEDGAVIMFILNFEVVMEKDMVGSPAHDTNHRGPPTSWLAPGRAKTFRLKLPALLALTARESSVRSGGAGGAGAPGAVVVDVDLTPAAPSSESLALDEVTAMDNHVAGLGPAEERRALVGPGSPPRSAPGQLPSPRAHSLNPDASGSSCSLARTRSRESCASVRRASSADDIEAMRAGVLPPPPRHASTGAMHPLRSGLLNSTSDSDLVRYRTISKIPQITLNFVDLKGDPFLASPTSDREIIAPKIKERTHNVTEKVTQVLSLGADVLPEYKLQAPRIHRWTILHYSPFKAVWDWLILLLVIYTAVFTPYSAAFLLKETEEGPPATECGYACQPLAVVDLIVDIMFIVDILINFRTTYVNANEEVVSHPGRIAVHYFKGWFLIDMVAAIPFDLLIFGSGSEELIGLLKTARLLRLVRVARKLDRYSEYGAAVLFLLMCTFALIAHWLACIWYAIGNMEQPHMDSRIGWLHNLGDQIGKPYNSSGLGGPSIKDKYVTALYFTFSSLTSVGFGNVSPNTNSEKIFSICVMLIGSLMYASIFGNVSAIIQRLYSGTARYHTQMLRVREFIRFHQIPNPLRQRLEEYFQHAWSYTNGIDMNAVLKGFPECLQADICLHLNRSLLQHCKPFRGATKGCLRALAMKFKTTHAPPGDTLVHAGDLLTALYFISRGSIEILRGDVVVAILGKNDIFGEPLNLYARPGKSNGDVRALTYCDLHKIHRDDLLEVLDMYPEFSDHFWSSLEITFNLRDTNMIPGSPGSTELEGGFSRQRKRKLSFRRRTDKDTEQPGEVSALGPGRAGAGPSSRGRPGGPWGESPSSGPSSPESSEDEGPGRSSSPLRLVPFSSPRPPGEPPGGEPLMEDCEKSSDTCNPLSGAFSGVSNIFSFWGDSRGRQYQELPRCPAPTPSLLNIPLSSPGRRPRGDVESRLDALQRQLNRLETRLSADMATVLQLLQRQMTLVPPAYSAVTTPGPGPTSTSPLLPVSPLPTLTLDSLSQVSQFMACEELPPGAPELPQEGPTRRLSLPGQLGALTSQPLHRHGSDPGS
Cytochrome P450 1A2 (Homo sapiens), sequence (P05177 whole entry, looked up): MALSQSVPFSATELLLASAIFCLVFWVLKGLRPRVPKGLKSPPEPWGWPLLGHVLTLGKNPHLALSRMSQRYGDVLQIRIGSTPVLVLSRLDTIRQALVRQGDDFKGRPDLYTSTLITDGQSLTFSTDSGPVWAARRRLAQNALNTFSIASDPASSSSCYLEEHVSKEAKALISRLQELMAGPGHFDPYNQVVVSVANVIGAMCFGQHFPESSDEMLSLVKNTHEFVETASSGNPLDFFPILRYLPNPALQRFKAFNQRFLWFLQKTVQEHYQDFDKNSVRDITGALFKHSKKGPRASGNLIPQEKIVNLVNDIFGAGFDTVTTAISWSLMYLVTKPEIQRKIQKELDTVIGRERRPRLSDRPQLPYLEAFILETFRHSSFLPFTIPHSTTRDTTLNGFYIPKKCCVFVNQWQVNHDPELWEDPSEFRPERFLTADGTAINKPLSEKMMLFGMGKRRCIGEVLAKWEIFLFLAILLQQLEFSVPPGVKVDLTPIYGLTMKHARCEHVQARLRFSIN

| SMILES | Potency [1] | Potency [2] | Potency [3] | Potency [4] | Potency [5] | Potency [6] | max activation [7] | Potency [8] | Potency [9] | Potency [10] | Potency [11] | Potency [12] | Potency [13] | Potency [14] | Potency [15] | Potency [16] | Potency [17] | Potency [18] | Potency [19] |
| --- | --- | --- | --- | --- | --- | --- | --- | --- | --- | --- | --- | --- | --- | --- | --- | --- | --- | --- | --- |
| Cn1sc(Cl)cc1=O | inactive | inactive | inactive | inactive | inactive | inactive | -5.85% (inactive) | inactive | inactive | inactive | inactive | inactive | inactive | inactive | 71 µM (active) | inactive | inactive | – | – |
| N#C/C(N)=C(/N)C#N | inactive | inactive | inactive | inactive | inactive | inactive | – | – | – | inactive | inactive | inactive | inactive | 30.8 µM (active) | – | inactive | – | inactive | 21.8 µM (active) |
| CC(=O)C(C)(C)C | inactive | inactive | inactive | inactive | inactive | inactive | – | – | – | inactive | inactive | inactive | inactive | inactive | inactive | inactive | inactive | inactive | 37 µM (active) |
| CCOP(=S)(OCC)Oc1nc(Cl)c(Cl)cc1Cl | inactive | inactive | inactive | inactive | inactive | 17.3 µM (active) and inactive | – | – | – | 35.7 µM (active) and 35.6 µM (active) | 79.9 µM (active) | 56.6 nM (active) and 894 nM (active) | – | 2.25 µM (active) and 5.03 µM (active) | 7.99 µM (active) and 10 µM (active) | inactive | 1.13 µM (active) and 2 µM (active) | 35.7 µM (active) and 35.6 µM (active) | 2.53 µM (active) and 3.56 µM (active) |
| NNC(=O)c1cccnc1 | inactive | inactive | inactive | inactive | inactive | 27.4 µM (active) | – | – | – | inactive | inactive | inactive | – | 71.3 µM (active) | – | inactive | 2.53 µM (active) | inactive | 12.7 µM (active) |
| CCCCN=C=O | inactive | inactive | inactive | inactive | inactive | inactive | – | – | – | – | inactive | inactive | inactive | 35.2 µM (active) | inactive | inactive | inactive | inactive | – |
| COC(=O)C(Cl)C(=O)OC | inactive | inactive | inactive | inactive | inactive | inactive | – | – | – | – | inactive | inactive | inactive | – | inactive | inactive | – | inactive | inactive |
| CCC(Br)(CC)C(=O)NC(N)=O | inactive | inactive | inactive | inactive | inactive | inactive | – | – | – | inactive | inactive | inactive | – | inactive | inactive | inactive | inactive | inactive | inactive |
